# Assay results taken from ChEMBL document CHEMBL1961873, “Compounds: GSK PKIS; Assays: Nanosyn kinase panel” (2012).
# Target: Cyclin-dependent kinase 1 (Homo sapiens) (UniProt P06493)
# Conditions: at 0.1 µM
# 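Further: enzyme assay on the CDK1/cyclin B complex, reported as mean percent inhibition.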
# Chain of Cyclin-dependent kinase 1 (Homo sapiens) (P06493 whole entry, looked up): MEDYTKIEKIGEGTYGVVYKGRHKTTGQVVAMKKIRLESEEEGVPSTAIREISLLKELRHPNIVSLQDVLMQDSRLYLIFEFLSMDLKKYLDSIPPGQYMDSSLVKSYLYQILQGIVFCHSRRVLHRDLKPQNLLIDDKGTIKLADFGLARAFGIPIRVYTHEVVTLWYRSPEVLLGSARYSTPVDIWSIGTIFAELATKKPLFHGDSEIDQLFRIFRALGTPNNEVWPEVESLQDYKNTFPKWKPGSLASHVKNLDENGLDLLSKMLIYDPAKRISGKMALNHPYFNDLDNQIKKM
row,SMILES,inhibition
1,CCCN(CCS(C)(=O)=O)Cc1ccc(-c2ccc3ncnc(Nc4ccc(OCc5cccc(F)c5)c(Cl)c4)c3c2)o1,2.23%
2,CCn1c(-c2nonc2N)nc2c(C#CC(C)(C)O)ncc(OC3CCNCC3)c21,2.33%
3,CCn1c(-c2nonc2N)nc2c(C#CC(C)(C)O)nc(OC[C@H](N)c3ccccc3)cc21,2.55%
4,CC(=O)Nc1cccc(C#Cc2cncnc2Nc2ccc(OCc3cccc(F)c3)c(Cl)c2)c1,-0.4%
5,Cc1ccc(O)cc1Nc1ccnc2cc(-c3ccccn3)ccc12,0.02%
6,CCn1c(-c2nonc2N)nc2cnc(Oc3cccc(NC(=O)c4ccc(N(C)C)cc4)c3)cc21,0.43%
7,NC(=O)c1sc(-n2cnc3ccc(C(F)(F)F)cc32)cc1OCc1ccccc1Br,-0.53%
8,CCc1nn2ncccc2c1-c1ccnc(NC2CC2)n1,2.52%
9,N#Cc1c(NC(=O)CN2CCOCC2)sc2c1CCCC2,4.8%
10,CN(C)CCOc1ccc(-c2nc(-c3ccncc3)c(-c3ccc4c(c3)CC/C4=N\O)[nH]2)cc1,1.59%
11,CCOc1ccc2c(-c3ccnc(Nc4cccc(C(F)(F)F)c4)n3)cnn2n1,0.34%
12,COc1cccc(-c2c[nH]c3c(N/N=C/c4ccncc4)ncnc23)c1,42%
13,c1cc(-c2cnn3nc(N4CCOCC4)ccc23)nc(NC2CC2)n1,2.3%
14,CNC(=O)c1cncc(/C=C/c2ccccc2Cl)c1,0.47%
15,c1ccc(-c2nc3n(c2-c2ccc4c(c2)OCO4)CCC3)nc1,0.17%
16,Fc1cccc(COc2ccc(Nc3ncnc4sc(-c5ccco5)cc34)cc2Cl)c1,-1.09%
17,CC(C)(CO)CNC(=O)c1ccc2c(c1)/C(=N/Nc1ccc(S(N)(=O)=O)cc1)C(=O)N2,37.2%

row,SMILES,inhibition
1,COc1ccc(-c2cc(-c3c[nH]nc3-c3ccccn3)ccn2)cc1,0.11%
2,CC(=O)NCc1cccc(C#Cc2cncnc2Nc2ccc(OCc3cccc(F)c3)c(Cl)c2)c1,0.28%
3,COc1ccc(CNC(=O)c2ccc(-c3cc(-c4nnc(C)o4)ccc3C)cc2)cc1,1.08%
4,O=S(=O)(CCNCc1ccc(-c2ccc3ncnc(Nc4ccc(OCc5cccc(F)c5)c(Cl)c4)c3c2)o1)c1ccccc1,0.29%
5,Nc1nc(-c2cccc(Cl)c2)c(-c2ccc3ncccc3n2)s1,0.61%
6,CS(=O)(=O)CCNCc1ccc(-c2ccc3ncnc(Nc4ccc(OCc5ccccc5)c(C(F)(F)F)c4)c3c2)o1,0.28%
7,CCN(CC)S(=O)(=O)c1ccc(OC)c(Nc2ncc(-c3ccccc3)o2)c1,0.99%
8,CS(=O)(=O)CCNCc1coc(-c2ccc3ncnc(Nc4ccc(OCc5ccccc5)cc4)c3c2)c1,2.51%
9,CCN1CCC(CC(=O)Nc2n[nH]c3nnc(-c4cccc(F)c4F)cc23)CC1,1.67%
10,CN1CCC(n2cnc(-c3ccc(F)cc3)c2-c2ccnc(Nc3ccccc3)n2)CC1,0.37%
11,CCNC(=O)O[C@H]1CN[C@H](C#Cc2cc3ncnc(Nc4ccc(OCc5cccc(F)c5)c(Cl)c4)c3s2)C1,0.57%
12,Clc1ccc(-c2nn3ncccc3c2-c2ccnc(Nc3ccccc3)n2)cc1,0.56%
13,Cc1cccc2c1NC(=O)/C2=N\Nc1ccc(S(N)(=O)=O)cc1,0.2%
14,COc1cc(/C=N/Nc2ncnc3[nH]ncc23)ccc1O,2.77%
15,COc1cccc(-n2ncc3c(N/N=C/c4ccc(F)cc4)ncnc32)c1,9.55%
16,COc1cc(N2CCN(C(C)C)CC2)ccc1Nc1nc(Nc2ccc(F)cc2C(N)=O)c2cc[nH]c2n1,1.39%
